# B2AR arrestin: qHTS assay of beta-arrestin-biased ligands of beta2-adrenergic receptor | Potency, µM (doses to about 46.1 µM), inactives show at the highest dose activation, most hits filed as activators | hit rate 0.02% among 330,000 | AID 492947, 2010 | beta-arrestin recruitment to beta2AR, cell-based reporter;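 also: 0% = DMSO controls and full agonism = EC100 isoproterenol or metaproterenol; nearly all actives have a fitted effect of over 65% in size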
# MBNL1-CUG inh: qHTS Assay for Inhibitors of MBNL1-poly(CUG) RNA binding; Potency, µM (series often up to 57.5 µM), for the others: at the top dose activity change, negative = inhibition, hits mostly inhibitors; hit rate 0.036% among 280,000; TR-FRET MBNL1-His/biotin-(CUG)12 binding, 665/545 ratio; AID 2675, 2010; Muscleblind-like protein 1 (Homo sapiens), Q9NR56; active = well fitted inhibition curve with a large enough effect in the signal ratio, with a control signal flat, not every such curve was filed as active; inconclusive = small, poorly fitted or top-dose-only effect, or effect the other way, or a change in a side signal; inactive = no such curve, though single readings can be large or run the other way; the % refers to the signal ratio
#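 Compounds (final 92 nM to 58 uM) are added to His-tagged MBNL1 and biotin-(CUG)12, then terbium anti-His antibody and streptavidin-XL665 (5 nM final). After 60 min at room temperature, the 665/545 nm ratio is read.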
# BCR signal inh: qHTS Assay to Find Inhibitors of Chronic Active B-Cell Receptor Signaling. ABC-DLBCL IkBa-CBG/CBR reporter, luminescence ratio, 4 h. Potency, µM (top dose mostly 46.1 µM), without a hit: top-dose activity change, negative = inhibition, hits mostly inhibitors. hit rate 0.05% among 340,000; active = well fitted inhibition curve with a large enough effect in the signal ratio, with a control signal flat, not every such curve was filed as active; inconclusive = small, poorly fitted or top-dose-only effect, or effect the other way, or a change in a side signal; the % refers to the signal ratio;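 also: plate controls were basal doxycycline-induced cells for no effect and cells given 10 µM MG132 for full effect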
#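 Cell line TMD8 (human ABC DLBCL), stably expressing tet-inducible CBG68-IkBa fusion and CBR; IMDM/0.5% FBS; cpd up to 46 uM; dox induction, 4 h, 37C/5% CO2; dual luminescence; green/red ratio; MG132 control.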
# GLS inh: qHTS for Inhibitors of Glutaminase (GLS). GLS enzymatic activity, qHTS titration. Potency, µM (series often up to 45.5 µM), without a hit: at the highest dose activity change, negative = inhibition, most hits filed as inhibitors. hit rate 0.21% among 410,000. Glutaminase kidney isoform, mitochondrial (Homo sapiens), O94925
# Target sequence (O94925 whole entry, looked up, canonical isoform): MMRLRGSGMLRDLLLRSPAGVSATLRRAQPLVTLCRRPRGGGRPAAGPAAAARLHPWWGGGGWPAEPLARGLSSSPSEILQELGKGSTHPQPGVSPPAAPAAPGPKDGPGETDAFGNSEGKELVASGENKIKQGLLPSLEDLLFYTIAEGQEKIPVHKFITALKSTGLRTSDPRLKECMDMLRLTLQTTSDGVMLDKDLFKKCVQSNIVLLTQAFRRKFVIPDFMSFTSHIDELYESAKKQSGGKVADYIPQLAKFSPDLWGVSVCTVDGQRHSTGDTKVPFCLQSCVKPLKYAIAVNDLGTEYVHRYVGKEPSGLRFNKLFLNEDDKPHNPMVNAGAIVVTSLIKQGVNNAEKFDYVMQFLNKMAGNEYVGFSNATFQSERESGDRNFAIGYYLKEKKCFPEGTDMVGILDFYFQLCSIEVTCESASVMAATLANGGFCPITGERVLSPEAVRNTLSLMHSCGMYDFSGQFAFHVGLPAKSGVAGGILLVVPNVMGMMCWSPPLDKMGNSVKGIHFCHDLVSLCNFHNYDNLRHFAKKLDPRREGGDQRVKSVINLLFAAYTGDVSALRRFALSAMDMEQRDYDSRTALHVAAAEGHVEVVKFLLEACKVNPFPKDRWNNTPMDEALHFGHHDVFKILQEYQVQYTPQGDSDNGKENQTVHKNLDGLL
#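 Assay buffer: 45 mM KH2PO4 pH 8.2, 0.02% Tween-20. hKGA acts on L-glutamine (1 mM solution added); product glutamate is reported by an oxidase/peroxidase Amplex Red coupling, with fluorescence taken at baseline and 30 min.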
# Anesthetic bind: qHTS Assay for Identification of Novel General Anesthetics; Ferritin light chain (Equus caballus), P02791; apoferritin/1-aminoanthracene competitive binding, fluorescence; Potency, µM (highest dose often 77.5 µM), inactives show top-dose activity change, negative = displacement, actives largely listed as inhibitors; hit rate 0.074% among 350,000; also: nearly all actives have a fitted effect of over 20% in size
#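 Concentration-response curves derived by four-parameter Hill fitting of normalized fluorescence, where compounds displaced 1-AMA from 10 uM horse apoferritin following a brief 10 min room-temperature incubation; propofol titration acted as positive control.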
# An asterisk follows results filed as active; ? = inconclusive; . = no result shown; ! = not confirmed by another sample; [ ] = another dose, or the depositor's remark. In the library only some 0.35% were active in any assay of this set; here they are far more common. Unless noted, calls follow the shape of the dose curve; as a rule, active = well fitted curve in the direction sought with a large enough effect; inconclusive = small, poorly fitted or top-dose-only effect, or another doubt; inactive = no such curve, though single readings can be large; an effect the other way counts as inactive or inconclusive. Unless noted, % is scaled to controls: 0 for no effect and ±100 for the full control effect; potency is read from the fitted curve at half-maximal effect.
SMILES,B2AR arrestin,MBNL1-CUG inh,BCR signal inh,GLS inh,Anesthetic bind
CCOC(=O)c1c(NC(=O)c2ccccc2Cl)sc2c1CCc1ccccc1-2,0.3%,21.9%[11.5 µM],?,10µM*,52.3%
CO[C@@]1(NC(=O)CSC(F)F)C(=O)N2C(C(=O)O)=C(CSc3nnnn3CCO)CO[C@@H]21,.,.,.,1.2%,.
CCC(c1ccccc1)C(CC)c1cc(O)c(O)c(O)c1 (stereo unspecified),.,.,.,11.2µM*,.
O=C(Nc1cccnc1)C1(F)C(F)(F)C(F)(F)C(F)(F)C(F)(F)C1(F)F,-0.9%,0.9%,-1.9%,-6.9%,12.6µM*
O=c1c(O)c(-c2cc(O)c(O)c(O)c2)oc2cc(O)cc(O)c12,0.0%,?,1.4%,3.98µM*,-7.7%[29.3 µM]
C=C(C)C(=O)Nc1cccc(C2=NOC3(C2)C[C@@H](C(N)=O)N(C(=O)C2(C)CC2)C3)c1 (stereo partly specified),-0.6%,?,-6.5%,28.2µM*,7.7%
C[N+]1(C)CCN(C[C@@](O)(c2ccccc2)C2CCCCC2)CC1,.,.,.,-2.2%,.
Cc1ccc(Sc2c(C)nn(C(=O)COc3ccccc3Br)c2C)cc1,.,.,.,-6.1%,6.31µM*
O=C(O)c1cc(O)c2c(c1)[C@@H]([C@H]1c3cc(C(=O)O)cc(O)c3C(=O)c3c(O[C@@H]4O[C@H](CO)[C@@H](O)[C@H](O)[C@H]4O)cccc31)c1cccc(O[C@@H]3O[C@H](CO)[C@@H](O)[C@H](O)[C@H]3O)c1C2=O,-0.9%,.,?,1.78µM*,.
CN(Cc1ccccc1)S(=O)(=O)c1ccc(NC(=O)c2cc(=O)c3ccccc3o2)cc1,.,.,.,-2.8%,-18.7%
Cc1cc(C(=O)Nc2ccc(Nc3ccccc3)cc2)ccc1[N+](=O)[O-],0.0%,-7.3%,-9.1%,15.8µM*,?
COc1cc(NC(=O)CCCOc2cc(=O)n(C)c3ccccc23)cc(OC)c1OC,.,.,.,4.3%,1.1%
CC[C@H](C)[C@H](NC(=O)[C@H](CCCNC(=N)N)NC(=O)[C@@H](NC(=O)[C@H](CCCNC(=N)N)NC(=O)[C@H](CCCCN)NC(=O)[C@H](CCCNC(=N)N)NC(=O)[C@@H](NC(=O)[C@H](CC(N)=O)NC(=O)[C@@H](N)CS)[C@@H](C)O)[C@@H](C)CC)C(=O)N[C@@H](CCC(N)=O)C(=O)N[C@@H](CCCNC(=N)N)C(=O)NCC(=O)N1CCC[C@H]1C(=O)NCC(=O)N[C@@H](CCCNC(=N)N)C(=O)N[C@@H](C)C(=O)N[C@@H](Cc1ccccc1)C(=O)N[C@H](C(=O)N[C@H](C(=O)N[C@H](C(=O)NCC(=O)N[C@@H](CCCCN)C(=O)O)[C@@H](C)CC)[C@@H](C)O)C(C)C,.,.,.,.,-9.4%
Cc1ccc(/C(=N/Nc2ncnc3ccccc23)C(=O)O)cc1,11.2µM*,11.8%,?,0.1%,-7.7%
CCC(C)C(C(=O)OCC[N+](C)(CC)CC)c1ccccc1 (stereo unspecified),.,.,.,-1.5%,.
Nn1c(SCC(=O)Nc2ccc(F)c(F)c2)nnc1C1CCCCC1,-1.8%,-6.8%,?,-3.2%,4.47µM*
CCOC(=O)c1sc2nc3c(SCCC(=O)O)cc(C(=O)c4cc(OC)ccc4O)cn3c(=O)c2c1C,-0.2%,3.7%,?,5.62µM*,-11.8%
CC1=C(C(=O)Nc2ccc(C)cc2C)C(c2ccccc2[N+](=O)[O-])n2ncc(C(=O)Nc3ccccc3)c2N1 (stereo unspecified),.,.,.,-9.8%,2.6%
CC1(C)SC(=S)N(/N=C/c2ccccc2O)C1N(O)C(=O)Nc1ccccc1 (stereo unspecified),0.4%,-1.6%,?,1µM*,-5.6%
CC(=O)Nc1ccc(Oc2cc(C#N)c(C#N)cc2N2CCCCCC2)cc1,14.3%,9.0%,-5.0%,9.4%,1.4%
COc1ccc(CCNC(=O)C2CC(=O)N(c3ccc(Br)cc3)C2)cc1OC (stereo unspecified),-0.2%,-7.0%,-1.5%,0.0%,-4.4%
O=C(NCc1ccccc1)c1ccc(CSc2nc3cccnc3n2Cc2cccc(F)c2)cc1,.,.,.,8.9%,-7.6%
O=[N+]([O-])c1ccccc1-c1ccc(C(=S)N2CCCC2)o1,-0.4%,?,-7.5%,19.3%,56.2µM*
CCCCOc1ccc(C(=O)NCC2(N3CCN(C)CC3)CCCCC2)cc1,.,.,.,1.3%,-5.7%
CC(C)(C)c1ccc(C(=O)N2CCCCC2CCN2CCCCC2)cc1 (stereo unspecified),.,.,.,8.6%,-7.9%
SMILES,B2AR arrestin,MBNL1-CUG inh,BCR signal inh,GLS inh,Anesthetic bind
CCCCS(=O)(=O)N[C@@H](Cc1ccc(OCCCCC2CCNCC2)cc1)C(=O)O,.,.,.,1.6%,.
NC(=S)N=Nc1c(O)n(Cc2ccc(F)cc2)c2ccccc12,9.2µM*,13.2%,?,0.8%,-9.1%
CCOc1ccc(N)c(SSc2cc(OCC)ccc2N)c1,3.4%,3.0%,?,-14.1%,-6.8%
C[C@@H](O[C@H]1OCCN(Cc2n[nH]c(=O)[nH]2)[C@@H]1c1ccc(F)cc1)c1cc(C(F)(F)F)cc(C(F)(F)F)c1,.,.,.,-1.2%,.
CN(c1ccccc1)c1ccc(/C=N/NC(=O)CC#N)cc1,1.3µM*,.,?,13.0%,38.3%
COc1ccc2c(c1)OC(C)(C)C(c1ccccc1)C2c1ccc(OCCN2CCCC2)cc1 (stereo unspecified),.,.,.,15.3%,.
Cc1ccc(NC(=O)CCCCCC2NC(=O)NC2C)cc1 (stereo unspecified),0.1%,0.0447µM*,?,4.8%,0.2%
Cn1ccnc1SCC(=O)c1ccc(Cl)cc1,3.7%,-1.7%,17.8µM*,1.4%,-23.8%
CCn1c(=O)cc(SCC(=O)N2CCN(c3ccccn3)CC2)c2ccccc21,-0.1%,-10.4%,16.4µM*,7.6%,-4.7%
CCOc1ccc2ccccc2c1C(=O)N[C@@H]1C(=O)N2[C@@H]1SC(C)(C)[C@@H]2C(=O)O,0.0%,11.6%,-0.4%,3.98µM*!,-0.2%
CCOC(=O)c1sc2nc3c(SCCC#N)cc(C(=O)c4cc(F)ccc4O)cn3c(=O)c2c1C,-0.5%,-3.1%,-2.8%,23.4%,2.1%
CC(C)(C)NC[C@H](O)CSc1nc(-c2ccc(C(N)=O)s2)cs1,.,.,.,4.9%,.
CCOc1ccc(-n2c(=O)c3c(C)c(C(=O)N(C)C)sc3n(CC(=O)Nc3c(C)cc(C)cc3C)c2=O)cc1,.,.,4.8%,-2.6%,-1.2%
COc1cc(NC(=O)COc2ccc(-n3ccnc3)cc2)cc(OC)c1,0.5%,-6.0%,2.3%,3.1%,-3.0%
CC1C(=O)N2CCCc3cc(NC(=O)c4ccccc4Br)cc1c32 (stereo unspecified),-0.5%,.,23.1µM*,5.0%,.
CCC(CC)C(=O)c1c[nH]c(C(=O)O)c1,0.0%,-7.9%,0.6%,0.0%,-1.0%
O=C1NC2CCCCN2C12CCN(CCCN1c3ccccc3CCc3ccc(Cl)cc31)CC2 (stereo unspecified),.,.,.,14.5%,.
S=c1[nH]nc(Cc2ccccc2)n1-c1cccc2ccccc12,-1.1%,-28.3%,-7.1%,12.6µM*,-7.3%
Nc1ccc(Nc2ccccc2)c(Cl)c1,0.4%,-10.4%,-4.4%,23.4%,7.94µM*
CC(=O)Nc1ccn(C2CC3OCC(NC(=O)C(Cc4ccccc4)NC(=O)OC(C)(C)C)C3O2)c(=O)n1 (stereo unspecified),.,.,.,.,-4.5%
COc1ccc(C)c(-n2c(=O)n(Cc3ccccc3)c(=O)c3[nH]cnc32)c1,-0.6%,.,?,1.7%,-7.0%
COc1cc(CN2CCN(c3cccc(C)c3C)CC2)cc(Br)c1O,0.3%,-16.6%,1.9%,19.9%,-17.1%
CC(=O)c1ccc(OCc2cc(C(=O)N3CCCCCCC3)no2)cc1,0.5%,-8.1%,-1.0%,12.7%,5.01µM*
CC(C)(C)OC(=O)NC(NC(=O)OCC1c2ccccc2-c2ccccc21)C(=O)O (stereo unspecified),.,.,.,.,-4.3%

# Compound activity deposited in PubChem by National Center for Advancing Translational Sciences (NCATS).
